Compound activity deposited in PubChem by National Center for Advancing Translational Sciences (NCATS).
The sample as a whole holds a higher share of hits than the screen did.
KDM5B inhibitor = blocks human KDM5B histone demethylase activity; hit rate 2.6% among 220,000; Q9UGL1; KDM5B demethylase, FDH-coupled NADH fluorescence (FDH is formaldehyde dehydrogenase); Potency, µM (series often up to 57.7 µM), most hits filed as inhibitors; active means well fitted inhibition curve with a large enough effect; further: nearly all actives have a fitted effect of over 70% in size
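Measured: NADH fluorescence change, 30 min, RT. System: KDM5BΔAP 200 nM final, H3K4me3 peptide, α-KG, Fe(II), ascorbate, NAD⁺ plus FDH, pH 7.5 HEPES. Compounds: titrated, 10 min pre-incubation with enzyme.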
Each line names hits and unclear results; the compound was inactive in the other large screens.

Cc1ccc(CN2CCN(C(=O)C3CCCCC(=O)N3C)CC2)cc1 (stereo not given)	none
O=C(CCn1ccc2ccccc21)NC1CCCCCCC1	none
Cc1ccc(Nc2nc(CSc3nnc4n3CCCCC4)cs2)cc1C	none
O=C(NNC(=O)c1ccc(Cl)nc1)c1ccncc1	none
CS(=O)(=O)N[C@H]1C[C@H]2C(=O)NC[C@@H](CCC(=O)N3CCCCC3)N2C1	none
Cc1ccc(CN(C)C(C)C(=O)NCc2cccs2)cc1 (stereo not given)	none
COc1cccc(CSc2nc3cc(OC)c(OC)cc3c3nc(CCn4nc(C)cc4C)nn23)c1	none
COc1ccc(-n2c(=O)c3c4c(sc3n(Cc3ccccc3)c2=O)CN(C(C)=O)CC4)cc1OC	none
Cc1ccc(OCC(=O)Nc2ccc3oc(C)nc3c2)cc1	none
CSc1ccc(CNC(=O)CCn2ccn3nc4c(c3c2=O)CCCC4)cc1	none
COc1ccc(CC(=O)Nc2ccc3n(c2=O)C[C@H]2C[C@@H]3CN(C(=O)Nc3ccc(OC)cc3)C2)cc1	none
CC(C)c1ccccc1NC(=O)Cn1ccn2nc3c(c2c1=O)CCCCC3	none
COc1ccc(NC(=O)N2C[C@@H]3C[C@H](C2)c2ccc(NC(=O)c4ccc(C#N)cc4)c(=O)n2C3)cc1	none
Cc1ccsc1C(=O)NCc1cccnc1	none
O=C1CC2CCN([S+](=O)([O-])c3ccccc3)CC2CCN1 (stereo not given)	none
COC(=O)CNC(=O)Cn1ccc2cc(Cl)ccc21	none
CC(CCc1ccccc1)NC(=O)Cn1ccn2nc3c(c2c1=O)CCCC3 (stereo not given)	KDM5B inhibitor 20µM
Cc1ccc(OCC(O)CNc2nc(C)nc3c2c(C)nn3C)c(C)c1 (stereo not given)	none
Cc1n[nH]c(C)c1/C=C/C(=O)c1cccc(Br)c1	none
Brc1ccc(-c2nnc3sc(CN4CCCCC4)cn23)cc1	none
COc1cccc(C(O)c2nc(C(=O)NCc3ccco3)c(C)o2)c1 (stereo not given)	none
Cc1noc([C@@H]2CN(C(=O)CCc3c[nH]c4ccccc34)C[C@H]2CO)n1	none
O=C(Cn1nc2c(cc1=O)CCCCC2)NCC1(Cc2nnc3ccccn23)CCCCC1	none
CSC1=N/C(=C\c2ccc(SC)cc2)C(=O)S1	none
Cc1cccc(-c2noc(C(C)NC(=O)c3ccco3)n2)c1 (stereo not given)	none
O=C(C1CCCN(C2CCN(C3Cc4ccccc4C3)CC2)C1)N1CCCC1 (stereo not given)	none
O=C(NCCCNc1ccccc1)NCCc1ccccn1	none
COc1ccc(C2(C(=O)NCC(=O)N3CCCCCNC(=O)CC3c3ccccc3)CC2)cc1 (stereo not given)	none
CCOCCCNC(=O)C1(O)c2cc(Br)ccc2NC(=O)N1c1cccc(OC)c1 (stereo not given)	none
Cc1nn2c(NCCN(C)C)cc(C(C)C)nc2c1-c1ccccc1	none
CN(C)/C=C\C(=O)c1ccc(Br)cc1	none
COc1cccc(-c2ncc3c(n2)OCCN(Cc2ccccc2)C3=O)c1	KDM5B inhibitor 35µM
COc1ccc(N2CC(c3noc(-c4ccc(Cl)cc4)n3)CC2=O)cc1 (stereo not given)	none
COc1ccc(C(=O)N2CCCCCCNC(=O)[C@@H]3CCC[C@@H]32)cc1	none
Cn1ncc(N2CCOC(CCNc3cnc4ccccc4n3)C2)cc1=O (stereo not given)	KDM5B inhibitor 32µM
COc1ccc2[nH]c3c(c2c1)CCN(C)C31CCN(C(=O)c2cccnc2)CC1	none
CNCCN1C(=O)CC[C@H]2CN(C(=O)c3ccc(Cl)cn3)CC[C@H]21	none
CCCNC(=O)NC(=O)COC(=O)c1ccc2nc(C)c(C)nc2c1	none
NC(C(=O)N1CCC2(CC1)CN(C(=O)Cc1cccc(Cl)c1)CCO2)c1ccccc1 (stereo not given)	none
CCOc1ccc(NC(=O)CCc2c(C)nc3nc(C)nn3c2C)cc1	none
COCc1nc(CCNC(=O)c2cc(C)n(C)n2)no1	none
Cc1noc(C)c1-c1cc(-c2ccc(N3CCOCC3)nc2)cn2cncc12	KDM5B inhibitor 31.6µM
O=C(CCc1cc2n(n1)CCN(C(=O)C1Cc3ccccc3O1)C2)NC1CC1 (stereo not given)	none
CC1=C[C@@H](CN2CCN(c3ccccn3)CC2)[C@H](C(C)C)C[C@H]1Cc1nnc(-c2ccccc2)o1	KDM5B inhibitor 28µM
CCOc1ccccc1NC(=O)c1cc(S(=O)(=O)NC2CCCC2)ccc1F	none
Cc1noc(C)c1CC(=O)N1CCC(c2nc(C3CCOCC3)no2)CC1	none
COc1cccc(-c2ncc3c(n2)OCCN(c2cccc(C(F)(F)F)c2)C3=O)c1	none
O=C(Nc1ccc(Cl)nc1)c1ccc2ccnn2c1	KDM5B inhibitor 31.6µM
Cc1noc(-c2nc(-c3ccccc3C)no2)n1	none
C=CCNC(=O)c1cccn2nccc12	KDM5B inhibitor 31.6µM
Cc1noc(C)c1[S+](=O)([O-])N1CCc2nc(-c3ccc(Cl)cc3)nc(-c3ccccc3)c2C1	none
O=C1CC(c2noc(-c3cc(F)ccc3F)n2)CN1c1ccc(F)c(Cl)c1 (stereo not given)	none
